# Values joined by “and” are separate entries in the source; they are usually repeats but may differ in a detail not shown here. Identical values can stand only once. Records with an inconclusive call do not appear. A call without a number means that no potency is given here. Where a structure was tested more than once in an assay, its records may differ in their call. Active and inactive are the calls of the source. Calls come from the whole dose curve; as a rule, active = well fitted curve in the direction sought with a large enough effect in the repeat runs; inconclusive = weak or mixed curves; inactive = no such curve, though single readings can be large; an effect the other way counts as inactive or inconclusive.
# What was measured:
# [1] = Caspase-3/7 induction in HepG2 cells by small molecules, qHTS assay (AID 1346978); note: nearly all actives have a fitted effect of over 15% in size; note: potency is the fitted concentration of half-maximal effect
# Summary of the method: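 Wild-type HepG2 cells, 2,000/well, settled 5 hr at 37 C and 5% CO2, then compound-treated for 17 hr; caspase-3/7 activity read by luminescent Caspase-Glo 3/7 after 30 min at room temperature.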
# [2] = Caspase-3/7 induction in CHO-K1 cells by small molecules, qHTS cell viability counter screen (AID 1346979); note: nearly all actives have a fitted effect of over 35% in size; note: potency is the fitted concentration of half-maximal effect
# Summary of the method: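 Seeding: 1,500 CHO-K1 cells/well. Rest: 5hr, 37C. Treatment: compounds in DMSO, 16hr. Read: CellTiter-Fluor, 1hr, fluorescence.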
# [3] = Caspase-3/7 induction in CHO-K1 cells by small molecules, qHTS assay (AID 1346980); note: nearly all actives have a fitted effect of over 15% in size
# Summary of the method: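 Wild-type CHO-K1 cells exposed to compounds for 17hr at 37 C, 5% CO2. Caspase-3/7 activity then measured by Caspase-Glo 3/7 luminescence after 30min at room temperature.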
# [4] = Caspase-3/7 induction in HepG2 cells by small molecules, qHTS cell viability counter screen (AID 1346981); note: nearly all actives have a fitted effect of over 30% in size; note: potency is the fitted concentration of half-maximal effect
# Summary of the method: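 Multiplexed with the caspase-3/7 assay: HepG2 cells, 16 hr compound treatment, CellTiter-Fluor viability detection by fluorescence.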
# [5] = biological target: Nuclear receptor subfamily 1 group I member 2 (Homo sapiens) (UniProt O75469); test: Human pregnane X receptor (PXR) small molecule agonists, qHTS assay (AID 1346982); note: nearly all actives have a fitted effect of over 35% in size; note: potency is the fitted concentration of half-maximal effect
# Summary of the method: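 We seeded PXR-Luc HepG2 cells in assay medium containing 5% charcoal-stripped FBS, added compounds 5 hr later, incubated 24 hr, and read luminescence with ONE-Glo reagent.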
# [6] = biological target: Nuclear receptor subfamily 1 group I member 2 (Rattus norvegicus) (UniProt Q9R1A7); test: Rat pregnane X receptor (rPXR) activation by small molecules, qHTS assay (AID 1346983); details: rPXR luciferase reporter cells, One-Glo luminescence, 24 h; max activation: stronger effect = higher value; note: nearly all actives have a fitted effect of over 20% in size
# Summary of the method: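 Cell-based rPXR activation assay: rPXR cells, 2,000 per well, rested 5hr at 37 C, then exposed to compounds in DMSO for 24 hr at 37 C. Luciferase activity read by One-Glo luminescence after 30 min at room temperature.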
# [7] = biological target: Nuclear receptor subfamily 1 group I member 2 (Homo sapiens) (UniProt O75469); test: CYP3A4 induction through human pregnane X receptor (PXR) by small molecules, qHTS assay (AID 1346984); note: nearly all actives have a fitted effect of over 40% in size
# Summary of the method: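 qHTS, concentration-response format: HepG2 DPX-2 line, PXR/CYP3A4-luc. Exposure 24 h, 37C. Substrate Luciferin-IPA 3uM final, 3 h. Detection One-Glo, 30 min RT.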
# [8] = biological target: Nuclear receptor subfamily 1 group I member 2 (Homo sapiens) (UniProt O75469); test: Human pregnane X receptor (PXR) activation by small molecules, qHTS assay (AID 1346985); note: nearly all actives have a fitted effect of over 40% in size
# Summary of the method: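 DPX-2 cells (HepG2 co-transfected with a PXR response element and a CYP3A4-promoter luciferase construct) were seeded at 2,000 per well, rested 5 hr at 37C, then exposed to DMSO-dissolved compounds for 24 hr. Activation was read as luciferase luminescence.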
# [9] = biological target: Cytochrome P450 2D6 (Homo sapiens) (UniProt P10635); test: Cytochrome P450 Family 2 Subfamily D Member 6 (CYP2D6) small molecule antagonists: luciferase reporter qHTS assay (AID 1671196); note: nearly all actives have a fitted effect of over 50% in size; note: potency is the fitted concentration of half-maximal effect
# Summary of the method: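 Luminescence (RLU), read 20 min after detection reagent, indicated CYP2D6 conversion of proluciferin to luciferin during a 1 h NADPH-dependent reaction at room temperature.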
# [10] = biological target: Cytochrome P450 2C19 (Homo sapiens) (UniProt P33261); test: Cytochrome P450 Family 2 Subfamily C Member 19 (CYP2C19) small molecule antagonists: luciferase reporter qHTS assay (AID 1671197); note: nearly all actives have a fitted effect of over 65% in size; note: potency is the fitted concentration of half-maximal effect
# Summary of the method: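 CYP2C19 P450-Glo, 1536-well qHTS. Cpd + enzyme/proluciferin substrate 10 min RT; + NADPH regen, 37C 1 h; stop with luciferin detection reagent, 20 min RT, luminescence (RLU). Pos ctrl ketoconazole.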
# [11] = biological target: Cytochrome P450 1A2 (Homo sapiens) (UniProt P05177); test: Cytochrome P450 Family 1 Subfamily A Member 2 (CYP1A2) small molecule antagonists: luciferase reporter qHTS assay (AID 1671199); note: nearly all actives have a fitted effect of over 50% in size; note: potency is the fitted concentration of half-maximal effect
# Summary of the method: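 CYP1A2 turnover of a luminogenic substrate was quantified after 1 h with NADPH regeneration at room temperature. Furafylline served as positive control.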
# [12] = biological target: Voltage-gated inwardly rectifying potassium channel KCNH2 (Homo sapiens) (UniProt Q12809); test: Human Ether-a-go-go-Related Gene (hERG) channel small molecule antagonists: fluorescence cell-based qHTS assay (AID 1671200);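 note: hERG-expressing U2OS cells given a thallium stimulus after FluxOR II dye loading; series mostly up to about 77 µM; nearly all actives have a fitted effect of over 50% in size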
# Summary of the method: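 First, 1000 cells per well are seeded and cultured overnight at 37 C. Next, FluxOR II dye is loaded for 1 h at room temperature, protected from light. After 10 more minutes, stimulus is added and fluorescence is read.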
# [13] = biological target: Cytochrome P450 3A4 (Homo sapiens) (UniProt P08684); test: Cytochrome P450 Family 3 Subfamily A Member 4 (CYP3A4) small molecule antagonists: luciferase reporter qHTS assay (AID 1671201); note: nearly all actives have a fitted effect of over 50% in size; note: potency is the fitted concentration of half-maximal effect
# Summary of the method: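 Enzyme and proluciferin substrate are mixed with test chemicals for 10 min, then NADPH regeneration system drives turnover for 1 h at room temperature. A detection reagent halts the reaction; luminescence after 20 min gives relative activity.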
# [14] = biological target: Cytochrome P450 2C9 (Homo sapiens) (UniProt P11712); test: Cytochrome P450 Family 2 Subfamily C Member 9 (CYP2C9) small molecule antagonists: luciferase reporter qHTS assay (AID 1671198); note: nearly all actives have a fitted effect of over 50% in size; note: potency is the fitted concentration of half-maximal effect
# Summary of the method: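 P450-Glo proluciferin substrate with CYP2C9 enzyme; 10 min RT preincubation, then NADPH regeneration 1 h at 37C; luciferin detection reagent 20 min RT, luminescence in relative luminescence units.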
# Sequence of Cytochrome P450 2D6 (Homo sapiens) (P10635 whole entry, looked up): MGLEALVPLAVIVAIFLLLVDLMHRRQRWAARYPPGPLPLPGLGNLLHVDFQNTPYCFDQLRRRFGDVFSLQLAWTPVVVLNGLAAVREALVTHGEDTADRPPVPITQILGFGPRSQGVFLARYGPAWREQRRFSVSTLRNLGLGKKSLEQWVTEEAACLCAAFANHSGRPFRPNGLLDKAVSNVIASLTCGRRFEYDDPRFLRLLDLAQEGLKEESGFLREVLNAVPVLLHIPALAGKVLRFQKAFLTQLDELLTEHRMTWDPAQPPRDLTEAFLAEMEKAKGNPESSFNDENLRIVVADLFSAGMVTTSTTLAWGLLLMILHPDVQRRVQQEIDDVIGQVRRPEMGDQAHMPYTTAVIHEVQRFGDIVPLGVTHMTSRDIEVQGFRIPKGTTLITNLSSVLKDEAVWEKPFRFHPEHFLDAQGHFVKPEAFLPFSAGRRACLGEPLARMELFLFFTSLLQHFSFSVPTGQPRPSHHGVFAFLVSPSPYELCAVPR
# Sequence of Voltage-gated inwardly rectifying potassium channel KCNH2 (Homo sapiens) (Q12809 whole entry, looked up): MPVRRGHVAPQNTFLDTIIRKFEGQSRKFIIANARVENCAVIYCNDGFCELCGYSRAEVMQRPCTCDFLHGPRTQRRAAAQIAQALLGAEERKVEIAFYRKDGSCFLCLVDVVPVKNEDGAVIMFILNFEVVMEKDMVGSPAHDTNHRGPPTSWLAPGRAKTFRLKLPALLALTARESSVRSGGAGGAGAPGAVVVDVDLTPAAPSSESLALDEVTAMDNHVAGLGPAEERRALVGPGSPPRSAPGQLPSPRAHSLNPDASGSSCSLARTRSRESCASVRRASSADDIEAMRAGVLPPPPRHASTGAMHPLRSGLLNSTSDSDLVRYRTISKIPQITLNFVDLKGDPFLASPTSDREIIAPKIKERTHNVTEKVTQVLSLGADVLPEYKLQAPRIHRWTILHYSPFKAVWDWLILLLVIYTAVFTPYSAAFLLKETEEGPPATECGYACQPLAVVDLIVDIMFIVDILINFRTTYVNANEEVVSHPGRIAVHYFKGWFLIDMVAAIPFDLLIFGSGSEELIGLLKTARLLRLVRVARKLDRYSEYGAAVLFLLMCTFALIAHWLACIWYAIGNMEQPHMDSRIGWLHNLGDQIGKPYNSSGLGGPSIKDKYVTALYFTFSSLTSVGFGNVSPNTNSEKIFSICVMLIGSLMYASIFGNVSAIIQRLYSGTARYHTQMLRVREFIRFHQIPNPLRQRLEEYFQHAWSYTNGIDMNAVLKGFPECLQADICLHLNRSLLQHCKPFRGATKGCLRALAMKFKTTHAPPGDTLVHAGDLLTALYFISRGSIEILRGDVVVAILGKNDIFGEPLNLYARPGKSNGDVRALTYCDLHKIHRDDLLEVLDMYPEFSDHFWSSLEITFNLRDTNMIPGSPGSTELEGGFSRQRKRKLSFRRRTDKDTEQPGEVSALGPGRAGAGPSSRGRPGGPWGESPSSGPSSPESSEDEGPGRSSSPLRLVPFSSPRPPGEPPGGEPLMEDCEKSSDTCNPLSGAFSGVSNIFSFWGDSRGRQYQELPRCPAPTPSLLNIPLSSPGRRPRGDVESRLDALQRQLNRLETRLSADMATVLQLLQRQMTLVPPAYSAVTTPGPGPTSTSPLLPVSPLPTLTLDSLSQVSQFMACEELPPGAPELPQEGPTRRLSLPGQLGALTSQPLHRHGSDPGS
# Sequence of Cytochrome P450 3A4 (Homo sapiens) (P08684 whole entry, looked up): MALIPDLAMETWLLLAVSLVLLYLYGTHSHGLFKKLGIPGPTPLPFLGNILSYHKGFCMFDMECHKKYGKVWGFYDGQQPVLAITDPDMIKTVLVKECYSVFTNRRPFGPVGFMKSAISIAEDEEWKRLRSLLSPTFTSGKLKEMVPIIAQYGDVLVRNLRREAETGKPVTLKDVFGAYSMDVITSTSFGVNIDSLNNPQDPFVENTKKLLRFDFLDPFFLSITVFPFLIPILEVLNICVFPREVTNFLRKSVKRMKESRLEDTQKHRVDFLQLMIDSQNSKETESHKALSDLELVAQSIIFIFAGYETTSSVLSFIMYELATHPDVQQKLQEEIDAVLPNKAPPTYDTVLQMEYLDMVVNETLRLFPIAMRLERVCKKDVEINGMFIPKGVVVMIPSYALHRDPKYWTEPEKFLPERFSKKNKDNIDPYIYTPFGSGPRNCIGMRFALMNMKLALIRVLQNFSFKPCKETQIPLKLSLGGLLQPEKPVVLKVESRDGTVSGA
# Sequence of Cytochrome P450 1A2 (Homo sapiens) (P05177 whole entry, looked up): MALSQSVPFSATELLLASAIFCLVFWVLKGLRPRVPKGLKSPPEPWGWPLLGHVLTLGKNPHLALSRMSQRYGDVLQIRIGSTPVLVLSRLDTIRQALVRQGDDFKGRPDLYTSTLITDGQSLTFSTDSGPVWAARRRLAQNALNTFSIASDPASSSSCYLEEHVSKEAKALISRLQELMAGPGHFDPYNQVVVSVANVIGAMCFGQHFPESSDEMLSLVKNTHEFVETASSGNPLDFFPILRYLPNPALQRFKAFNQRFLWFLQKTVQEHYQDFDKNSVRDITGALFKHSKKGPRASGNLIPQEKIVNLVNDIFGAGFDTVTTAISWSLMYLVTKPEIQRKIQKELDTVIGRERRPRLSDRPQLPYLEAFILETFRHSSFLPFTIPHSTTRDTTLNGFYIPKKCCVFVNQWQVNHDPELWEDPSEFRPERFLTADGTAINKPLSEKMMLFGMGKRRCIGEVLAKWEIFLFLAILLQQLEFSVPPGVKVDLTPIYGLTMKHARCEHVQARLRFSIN
# Sequence of Cytochrome P450 2C9 (Homo sapiens) (P11712 whole entry, looked up): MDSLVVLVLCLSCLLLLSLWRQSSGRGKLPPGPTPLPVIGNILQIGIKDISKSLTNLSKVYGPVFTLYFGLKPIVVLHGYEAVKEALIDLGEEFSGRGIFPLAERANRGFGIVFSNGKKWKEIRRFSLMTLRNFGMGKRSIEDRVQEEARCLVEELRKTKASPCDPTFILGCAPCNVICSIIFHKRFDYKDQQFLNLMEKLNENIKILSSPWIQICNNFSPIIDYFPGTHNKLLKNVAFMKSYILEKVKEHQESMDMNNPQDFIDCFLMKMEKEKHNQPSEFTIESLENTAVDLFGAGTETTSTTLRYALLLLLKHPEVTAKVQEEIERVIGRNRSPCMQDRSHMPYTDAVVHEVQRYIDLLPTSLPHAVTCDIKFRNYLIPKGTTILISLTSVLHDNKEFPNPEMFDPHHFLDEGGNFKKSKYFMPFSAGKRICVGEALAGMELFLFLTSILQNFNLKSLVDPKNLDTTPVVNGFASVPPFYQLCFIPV
# Sequence of Nuclear receptor subfamily 1 group I member 2 (Rattus norvegicus) (Q9R1A7 whole entry, looked up): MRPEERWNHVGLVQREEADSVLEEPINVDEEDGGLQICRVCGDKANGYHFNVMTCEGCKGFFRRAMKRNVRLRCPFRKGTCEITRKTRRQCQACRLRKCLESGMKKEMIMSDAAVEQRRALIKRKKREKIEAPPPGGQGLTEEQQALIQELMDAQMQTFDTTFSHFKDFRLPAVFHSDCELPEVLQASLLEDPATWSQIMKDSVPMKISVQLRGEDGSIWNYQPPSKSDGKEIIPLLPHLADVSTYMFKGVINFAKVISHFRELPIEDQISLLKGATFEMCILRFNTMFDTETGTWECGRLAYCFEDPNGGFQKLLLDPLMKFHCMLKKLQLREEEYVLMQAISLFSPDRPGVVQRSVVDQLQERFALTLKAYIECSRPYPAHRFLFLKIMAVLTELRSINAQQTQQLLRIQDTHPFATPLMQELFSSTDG
# Sequence of Nuclear receptor subfamily 1 group I member 2 (Homo sapiens) (O75469 whole entry, looked up): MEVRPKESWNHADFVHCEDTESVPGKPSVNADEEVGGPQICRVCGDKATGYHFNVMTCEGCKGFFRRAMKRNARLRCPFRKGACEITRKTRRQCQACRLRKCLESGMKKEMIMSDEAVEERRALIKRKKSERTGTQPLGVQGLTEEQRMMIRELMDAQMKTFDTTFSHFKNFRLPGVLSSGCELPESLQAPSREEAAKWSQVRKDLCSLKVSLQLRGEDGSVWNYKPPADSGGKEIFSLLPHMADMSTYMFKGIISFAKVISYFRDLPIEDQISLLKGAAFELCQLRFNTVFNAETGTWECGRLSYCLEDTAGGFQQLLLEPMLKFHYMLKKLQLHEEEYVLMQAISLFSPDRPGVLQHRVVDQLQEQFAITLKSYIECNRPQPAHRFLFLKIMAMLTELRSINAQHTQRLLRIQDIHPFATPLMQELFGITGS
# Sequence of Cytochrome P450 2C19 (Homo sapiens) (P33261 whole entry, looked up): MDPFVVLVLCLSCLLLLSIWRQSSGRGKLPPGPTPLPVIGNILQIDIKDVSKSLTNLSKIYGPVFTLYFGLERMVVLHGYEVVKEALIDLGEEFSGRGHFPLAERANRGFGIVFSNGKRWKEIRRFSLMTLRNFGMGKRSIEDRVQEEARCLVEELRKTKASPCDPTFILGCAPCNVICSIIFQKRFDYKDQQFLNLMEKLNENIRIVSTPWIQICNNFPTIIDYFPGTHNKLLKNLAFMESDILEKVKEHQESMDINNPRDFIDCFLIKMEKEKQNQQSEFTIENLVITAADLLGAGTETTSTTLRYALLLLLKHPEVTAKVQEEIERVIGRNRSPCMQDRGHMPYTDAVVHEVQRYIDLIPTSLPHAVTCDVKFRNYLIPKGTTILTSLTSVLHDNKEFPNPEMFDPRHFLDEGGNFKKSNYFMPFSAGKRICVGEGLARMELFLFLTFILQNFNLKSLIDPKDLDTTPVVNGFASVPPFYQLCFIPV
SMILES,Potency [1],Potency [2],outcome [3],Potency [4],Potency [5],max activation [6],Potency [7],Potency [8],Potency [9],Potency [10],Potency [11],Potency [12],Potency [13],Potency [14]
NC(=O)c1ccc([N+](=O)[O-])cc1Cl,inactive,inactive,inactive,inactive,inactive,2.53% (inactive),inactive,inactive,inactive,inactive,inactive,inactive,inactive,
OC[C@@H](O)[C@@H](O)[C@H](O)[C@H](O)CO,inactive,inactive,inactive,inactive,inactive,-0.524% (inactive),inactive,inactive,inactive,inactive,inactive,inactive,inactive,
Oc1cccc(O)c1,42 µM (active) and inactive,inactive,inactive,inactive,47.1 µM (active) and inactive,-3.43% (inactive),inactive,inactive,inactive,inactive,inactive,inactive,,
COc1cc(O)c(C(=O)c2ccccc2)cc1S(=O)(=O)O,inactive,inactive and 13.3 µM (active),inactive,inactive,inactive,-1.72% (inactive),inactive,inactive,inactive,78.8 µM (active) and inactive,inactive,inactive,inactive,inactive
CC1=C(/C=C/C(C)=C/C=C/C(C)=C/C(=O)O)C(C)(C)CCC1,inactive,68.5 µM (active) and inactive,inactive,inactive,54.5 µM (active) and 61.1 µM (active) and 33.5 µM (active),,,,inactive,20 µM (active) and 35.5 µM (active),inactive,,35.6 µM (active) and 28.2 µM (active),71.1 µM (active) and 39.9 µM (active) and 34.7 µM (active)
C=CC(=O)NC(C)(C)CS(=O)(=O)O,inactive,inactive,inactive,inactive,inactive,,,,49.2 µM (active) and inactive,inactive,inactive,inactive,inactive,inactive
CCOCCO,inactive,inactive,inactive,inactive,inactive,,,,inactive,inactive,inactive,inactive,inactive,
CC(C)CC(C)CC(O)CC(C)C (stereo unspecified),inactive,inactive,inactive,inactive,inactive,,,,inactive,inactive,inactive,inactive,inactive,
O=C1CCCCCN1,inactive,1.73 µM (active) and inactive,inactive,inactive,inactive,,,,inactive,40 µM (active) and inactive,inactive,inactive,inactive,inactive
O=C(O)CCCCC1CCSS1 (stereo unspecified),inactive,inactive,inactive,inactive,inactive,,,,inactive,49.6 µM (active) and inactive,inactive,inactive,inactive,inactive
COCC(C)N (stereo unspecified),inactive,inactive,inactive,inactive,inactive,,,,inactive,inactive,44.8 µM (active),inactive,inactive,inactive
COc1ccccc1NC(=O)CC(C)=O,inactive,inactive,inactive,inactive,61.1 µM (active),,,,inactive,78.5 µM (active) and inactive,31.3 µM (active) and 35.6 µM (active),inactive,63.3 µM (active),
c1ccc2[nH]c(-c3cscn3)nc2c1,inactive,inactive,inactive,inactive,30.8 µM (active) and 770 nM (active) and 6.68 µM (active),,,,39.9 µM (active) and 38.9 µM (active),35.8 µM (active) and 71 µM (active) and 34.7 µM (active),5.06 µM (active) and 2.83 µM (active) and 2.45 µM (active),inactive,,
CC(=O)OC/C=C(C)/C=C/C=C(C)/C=C/C1=C(C)CCCC1(C)C,inactive,66.9 µM (active) and 68.6 µM (active) and inactive,inactive,inactive,59.6 µM (active) and 34.4 µM (active) and 15 µM (active),,,,34.7 µM (active) and inactive,39 µM (active) and 35.6 µM (active),inactive,inactive,,31 µM (active) and 31.7 µM (active) and 19.5 µM (active)
O=[N+]([O-])c1ccc(O)cc1,inactive,56.6 µM (active) and 54.5 µM (active) and 48.6 µM (active),inactive,56.6 µM (active) and 61.1 µM (active) and 54.5 µM (active),inactive,,,,inactive,33 µM (active),20.8 µM (active) and inactive,inactive,5.86 µM (active) and inactive,inactive
